Results taken from PubChem BioAssay AID1490 (National Center for Advancing Translational Sciences (NCATS), 2009).
“And” between values parts separate entries of the source, which are not always exact repeats. Equal entries are not always repeated. Out of some 310,000 compounds screened, about 11,000 (3.5%) were called active. Not shown: some 4% with an inconclusive outcome. What follows is part of a selection rich in actives, with near analogues and random picks from the rest. A number with no mark means an inactive call. Calls follow the shape of the dose curve; as a rule, active = well fitted inhibition curve with a large enough effect; inconclusive = small, poorly fitted or top-dose-only effect, or another doubt; inactive = no such curve, though single readings can be large or run the other way.
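Also: the enzyme is Sfp with the accession as filed and its product quenches rhodamine fluorescence.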
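For largest response in the series, negative = inhibition in this document: 0% = enzyme reaction without inhibitor and -100% = no enzyme wells.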
Potency is read from the fitted curve at half-maximal effect.

The compounds below were run against 4'-phosphopantetheinyl transferase ffp (Bacillus subtilis) (UniProt Q9F4F7) (assay: qHTS Assay for Inhibitors of Bacillus subtilis Sfp phosphopantetheinyl transferase (PPTase)). Conditions: Biochemical Sfp PPTase activity.
Summary of the method: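 Sfp 15 nM + cpd, 15 min RT; start w/ rhodamine-CoA 5 uM, BHQ-2-YbbR 12.5 uM (final); 50 mM Hepes pH 7.6, 10 mM MgCl2, 0.01% NP-40, 0.01% BSA; read 525/598 nm at 0 and 30 min.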
COc1ccc(C(=O)CCC(=O)Nc2ccc(Cl)cc2)cc1 gave a largest response in the series, negative = inhibition of 9.46%. COc1ccccc1CNC(=O)C1CCN(S(=O)(=O)c2ccc3c(c2)CC(C)N3C(=O)C2CC2)CC1 (centres undefined) gave a largest response in the series, negative = inhibition of -7.76%. Work on Cc1ccc2sc(N(CCN(C)C)C(=O)/C=C/c3cccs3)nc2c1C yielded a largest response in the series, negative = inhibition of 4.98%. CCN1CCN(c2sc(S(C)(=O)=O)nc2S(=O)(=O)c2ccc(Cl)cc2)CC1 gave a largest response in the series, negative = inhibition of 14.2%. COc1cc(=O)[nH]c(=O)n1C(=O)Cc1ccccc1 was tested, and the largest response in the series, negative = inhibition was 9.86%. Compound CC(C)NC(=O)COCc1cc(-c2ccc3c(c2)OCO3)on1 has a largest response in the series, negative = inhibition of 4.15%. CCn1c(SCC(=O)Nc2ccc3c(c2)OCCO3)nnc1C(C)C gave a largest response in the series, negative = inhibition of 18.9%. Work on Cc1cccc(NC(=O)NC2(C)CCS(=O)(=O)C2)c1 (centres undefined) yielded a largest response in the series, negative = inhibition of 14.2%. With Cc1ccc(C)c(NC(=S)NNC(=S)Nc2ccc(C(C)C)cc2)c1 the Potency was 4.47 µM (active). CC1CC(C)CN(CCCNC(=O)c2csc3c2CCCCC3)C1 (centres undefined) gave a largest response in the series, negative = inhibition of 5.49%. O=C(Nc1ncc([N+](=O)[O-])s1)C1COc2ccccc2O1 (centres undefined) was tested, and the largest response in the series, negative = inhibition was -25.4%. CCCCC(=O)Nc1nnc(S(=O)(=O)N(C)Cc2ccco2)s1 was tested, and the largest response in the series, negative = inhibition was -1.11%. For Cc1ccc(-n2c(N)c(C(=O)N3CCOCC3)sc2=S)c(C)c1, the Potency was 28.2 µM (active). For N#Cc1c(N)sc2c1CCN(C(=O)OCc1ccccc1)C2, the Potency was 20 µM (active). With CCCCn1c(N)c(N(CCOC)C(=O)c2oc3ccc(OC)cc3c2C)c(=O)[nH]c1=O the largest response in the series, negative = inhibition was 15.3%. In the case of Cc1c(C(=O)N(C)CCc2cnn(C)c2)oc2c(F)cccc12, the largest response in the series, negative = inhibition is reported as 4.37%. For COc1cc(S(=O)(=O)N2CCN=C2c2ccccc2)ccc1Cl, the largest response in the series, negative = inhibition was 14%. For O=C(c1cc2ccccc2o1)N1CCN(Cc2ccccc2)CC1, the largest response in the series, negative = inhibition was 8.96% and -10.3%. CCC(c1nnnn1Cc1ccco1)N(CCc1ccccc1)Cc1cc2ccc(OC)cc2[nH]c1=O (centres undefined) was tested, and the largest response in the series, negative = inhibition was -15.9%. With S=c1nccc(-c2cc(Cl)sc2Cl)[nH]1 the Potency was 79.4 µM (active). O=C(NCCc1ccc(Cl)cc1)c1cccc(N2CCCC2=O)c1 was tested, and the largest response in the series, negative = inhibition was 4.32%. With Nn1cnnc1N/N=C/c1cc([N+](=O)[O-])c(Cl)cc1Cl the Potency was 50.1 µM (active). In the case of Cn1nccc1/C=N\NC(=O)c1ccc(Cl)cc1, the largest response in the series, negative = inhibition is reported as 9.85%. For COCCNC(=O)c1ccc2c(c1)ncn2-c1ccc(C)c(Cl)c1, the largest response in the series, negative = inhibition was 6.27%. With COc1ccccc1N1CCN(/N=C\C(Br)=C\c2ccccc2)CC1 the Potency was 31.6 µM (active). In the case of CC(N)(C(=O)O)c1ccc(-c2nn[nH]n2)cc1 (centres undefined), the Potency is reported as 35.5 µM (active). Cc1cc(C)c(NC(=O)CN2CCCCCC2)c(C)c1 showed a largest response in the series, negative = inhibition of -2.37%. Work on CCN(CC)CCCNC(=O)COc1ccc2oc3c(c2c1)CCCC3 yielded a largest response in the series, negative = inhibition of 3.63%. For NS(=O)(=O)c1ccccc1NC(=O)c1c(O)c2ccccc2[nH]c1=O, the largest response in the series, negative = inhibition was -6.41%. With COc1ccc(NC(=O)C2CCC(CNC(=O)[C@@H]3Cc4ccccc4CN3)CC2)cc1 (some centres undefined) the largest response in the series, negative = inhibition was 7.97%. In the case of COc1ccc(C(=O)COC(=O)Cn2cnc3c2c(=O)n(C)c(=O)n3C)c(OC)c1, the largest response in the series, negative = inhibition is reported as 2.93%. For CN(C)c1cc(N)c2ccccc2n1 (tested in a mixture with another compound), the Potency was 56.2 µM (active). With O=C1CSC(=S)N1/N=C/c1ccc(O)c([N+](=O)[O-])c1 the Potency was 39.8 µM (active). For O=C(CCN1c2ccccc2Sc2ccccc21)Nc1ccccc1, the largest response in the series, negative = inhibition was -1.89%. In the case of COc1c(O)cc2oc(-c3ccc(O)c(O)c3)cc(=O)c2c1O, the Potency is reported as 50.1 µM (active). For CC(C)C(N)C(=O)OCCOCn1cnc2c(=O)[nH]c(N)nc21 (centres undefined), the largest response in the series, negative = inhibition was -9.12%. CCN1CCN(CCNC(=O)c2ccc3c(c2)NC(=O)/C(=C\c2ccc(OC)c(OC)c2)S3)CC1 was tested, and the largest response in the series, negative = inhibition was -5.49%. Work on COc1ccc2oc(C(=O)NCC(Cc3ccccc3)N(C)C)c(C)c2c1 (centres undefined) yielded a largest response in the series, negative = inhibition of -0.769%. With COc1cccc(NC(=O)C2C(c3ccccc3)C2(Cl)Cl)c1 (centres undefined) the largest response in the series, negative = inhibition was 11.1%. In the case of CN(CC(=O)Nc1ccc(Cl)cc1)C(=O)CNC(=O)c1ccc2ccccc2c1, the largest response in the series, negative = inhibition is reported as 1.11%. With COc1cccc(NC(=O)C(=O)c2cn(CC(=O)N3CCOCC3)c3ccccc23)c1 the largest response in the series, negative = inhibition was 11.1%. In the case of CC(C)Sc1ncnc2c1cnn2-c1ccccc1, the largest response in the series, negative = inhibition is reported as -5.09%. Work on CCc1nnc(NC(=O)/C=C/c2ccc(C)o2)s1 yielded a largest response in the series, negative = inhibition of 1.89%. OC(CNC1CCCC1)COc1ccc(F)cc1 (centres undefined) showed a largest response in the series, negative = inhibition of 1.37%. Work on O=C(CCn1nnnc1CN1CCOCC1)N1CCC(c2ccccc2Cl)C1 (centres undefined) yielded a largest response in the series, negative = inhibition of 10.9%. With COc1cc(OC)c(C(=S)N2CCCC2)cc1OC the Potency was 20 µM (active). COc1ccc(CCNC(=O)c2ccccc2-c2ccccc2C(=O)O)cc1OC showed a largest response in the series, negative = inhibition of 5.81%. With O=C(O)c1n[nH]nc1-c1ccccc1 the Potency was 70.8 µM (active). COc1cccc(NC(=O)c2nn(C34CC5CC(CC(C5)C3)C4)cc2[N+](=O)[O-])c1 gave a largest response in the series, negative = inhibition of 11.6%. In the case of CCc1cccc(C)c1NC(=O)CSc1nnc(-c2ccco2)n1N, the largest response in the series, negative = inhibition is reported as -3.08%. COc1ccc(CNC(=O)CSc2n[nH]c(N)n2)cc1OC was tested, and the largest response in the series, negative = inhibition was 2.91%. In the case of FC(F)(F)C1CCCN(c2nsc3ccccc23)C1 (centres undefined), the Potency is reported as 15.8 µM (active). NC(N)=N/N=C/c1ccc(Cl)c([N+](=O)[O-])c1 gave a largest response in the series, negative = inhibition of 6.82%. For CC(C)(C)c1cc(=O)n2c(nc3ccccc32)[nH]1, the largest response in the series, negative = inhibition was 30.5%. In the case of O=C(O)c1ccc2c(c1)C(=O)N(NC(=O)c1ccc(O)cc1)C2=O, the largest response in the series, negative = inhibition is reported as 1.07%. For COc1ccc(/C=N/NC(=O)c2cccc(C(F)(F)F)c2)cc1, the largest response in the series, negative = inhibition was -22%. Compound Cn1nc(-c2ccccc2)c2cc([N+](=O)[O-])ccc21 has a largest response in the series, negative = inhibition of 15.4%. Work on CN(C)CCN(Cc1ccccc1)S(=O)(=O)c1csc(C(N)=O)c1 yielded a largest response in the series, negative = inhibition of 4.81%. O=[N+]([O-])c1cccc(/C=N/Nc2ncc(Br)cn2)c1 gave a largest response in the series, negative = inhibition of 16.8%.
